Results filed as inconclusive are left out. Calls of active or inactive are those of the source. The call rests on the fitted dose curve; in most records, active means well fitted cell-killing curve with a large enough effect; inconclusive means small, poorly fitted or top-dose-only effect, or effect the other way; inactive means no such curve, though single readings can be large or run the other way.

This is an account of results in PubChem BioAssay AID1345085 (National Center for Advancing Translational Sciences (NCATS), 2018).
On the % scale 0 is the no-effect control and ±100 the full control effect; potency means the concentration at half of the fitted maximal effect.

In the test the test system is HeLa. The test can be described thus: Confirmatory qHTS for gynecologic anti-cancer compounds from libraries of approved drugs and bioactive compounds. Further: nearly all actives have a fitted effect of over 55% in size. To be noted: gynecologic cancer cell panel viability, ATPlite luminescence, 48 h; series mostly up to 57.6 µM; activity change, negative = viability loss: at the top concentration. A digest of the protocol: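 Seeding 1,000 cells per well preceded overnight (16 h) attachment, after which 48 h drug treatment across 57.5 uM–0.977 nM (11 points) was applied. Remaining cellular ATP, detected by ATPlite luminescence, defined IC50.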
Regarding `COc1cc(Nc2ncc(F)c(Nc3ccc4c(n3)N(COP(=O)(O)O)C(=O)C(C)(C)O4)n2)cc(OC)c1OC`, the Potency is 1.72 µM (active).

Turning to `Cc1cc(Nc2cc(N3CCN(C)CC3)nc(/C=C/c3ccccc3)n2)n[nH]1`, the Potency was 1.72 µM (active).

As for `CC(=O)O[C@H]1C(=O)[C@@]2(C)[C@H]([C@H](OC(=O)c3ccccc3)[C@]3(O)C[C@H](OC(=O)[C@H](O)[C@@H](NC(=O)c4ccccc4)c4ccccc4)C(C)=C1C3(C)C)[C@]1(OC(C)=O)CO[C@@H]1C[C@@H]2O`, the Potency was 0.0163 µM (active).

As to `O=C(NOCC1CC1)c1ccc(F)c(F)c1Nc1ccc(I)cc1Cl`, the Potency is 9.68 µM (active).

On to `Cc1nc2ccc(CN(C)c3ccc(C(=O)NC(CCC(=O)O)C(=O)O)s3)cc2c(=O)[nH]1` (configuration not stated), for which the Potency is 0.0544 µM (active).

As to `CCCCN(CCCC)CC(O)c1cc(Cl)cc2c1-c1ccc(Cl)cc1/C2=C/c1ccc(Cl)cc1` (configuration not stated), the “activity change, negative = viability loss” value was -17.5% (inactive).

For the molecule `Cc1cnc(Nc2ccc(CN3CCOCC3)cc2)nc1Nc1cccc(S(=O)(=O)NC(C)(C)C)c1`, the Potency was 2.17 µM (active).

Consider `CN(C[C@@H]1COCCO1)S(=O)(=O)Nc1ccc2ccc3ncc(-c4cnn(C)c4)cc3c(=O)c2c1`, for which the Potency was 5.44 µM (active).

As to `Cc1ccc(C(N)=O)cc1Nc1nccc(-c2cn(C(C)C)c3cnccc23)n1`, the Potency was 7.69 µM (active).

As to `Nc1ccccc1NC(=O)c1ccc(CNC(=O)OCc2cccnc2)cc1`, the Potency is 4.32 µM (active).

As to `Nc1cccc(-c2cc3c(Oc4cccc(O)c4)ncnc3[nH]2)c1`, the Potency was 9.68 µM (active).

Take `COc1cc2nccc(Oc3ccc(NC(=O)Nc4cc(C)on4)c(Cl)c3)c2cc1OC`: the Potency is 15.3 µM (active).

Turning to `C=CC(=O)Nc1cccc(Oc2nc(Nc3ccc(N4CCN(C)CC4)cc3)ncc2Cl)c1`, the Potency was 6.85 µM (active).

With `O=C(Nc1cccnc1)N1CCC(Cc2cccc(Oc3ccc(C(F)(F)F)cn3)c2)CC1`, the Potency was 3.85 µM (active).

For the molecule `COc1cc(Nc2c(C#N)cnc3cc(OCCCN4CCN(C)CC4)c(OC)cc23)c(Cl)cc1Cl`, the Potency is 27.3 µM (active).

As to `CNC1CCC(N(Cc2cccc(-c3ccncc3)c2)C(=O)c2sc3ccccc3c2Cl)CC1` (configuration not stated), the Potency is 27.3 µM (active).

As for `C=CC(=O)Nc1cc2c(Nc3ccc(F)c(Cl)c3)ncnc2cc1OCCCN1CCOCC1`, the Potency is 27.3 µM (active).

Turning to `Nc1ccccc1NC(=O)c1ccc(CNc2nccc(-c3cccnc3)n2)cc1`, the Potency is 1.53 µM (active).

In the case of `COc1cc(N2CCC(N(C)C)CC2)ccc1Nc1ncc(Cl)c(Nc2ccccc2P(C)(C)=O)n1`, the Potency is 1.37 µM (active).

Take `CCN[C@H]1C[C@H](C)S(=O)(=O)c2sc(S(N)(=O)=O)cc21`: the “activity change, negative = viability loss” value was -6.16% (inactive).

On to `CC(C)c1nn(-c2c(Cl)cccc2Cl)c2nc(Cc3ccc(OCCO)cc3)[nH]c(=O)c12`, for which the Potency was 0.122 µM (active).

Turning to `CC(C)C[C@H](NC(=O)[C@@H](NC(=O)c1cccc(-c2ccccc2)n1)[C@@H](C)O)B(O)O`, the Potency was 24.3 µM (active).

As to `CC(C)Oc1ccc(C(=O)NC(CNC(=O)CN(C)C)Cc2ccc(-c3cn4cccc(C(C)O)c4n3)cc2)cc1Cl` (configuration not stated), the Potency was 0.153 µM (active).

As for `Cc1cnc(Nc2ccc(OCCN3CCCC3)cc2)nc1Nc1cccc(S(=O)(=O)NC(C)(C)C)c1`, the Potency was 3.85 µM (active).

On to `Cc1[nH]c2ccccc2c1CCNCc1ccc(/C=C/C(=O)NO)cc1`, for which the Potency is 0.432 µM (active).

Take `CC[C@@]1(O)C(=O)OCc2c1cc1n(c2=O)Cc2cc3c(CN(C)C)c(O)ccc3nc2-1`: the Potency was 8.63 µM (active).

Turning to `O=c1c(-c2ccc(O)cc2)coc2cc(O)cc(O)c12`, the Potency is 12.2 µM (active).

Take `CCN(CC)CCNC(=O)c1c(C)[nH]c(/C=C2\C(=O)Nc3ccc(F)cc32)c1C`: the Potency was 12.6 µM (active).

Take `CCC1C(=O)N(C)c2cnc(Nc3ccc(C(=O)NC4CCN(C)CC4)cc3OC)nc2N1C1CCCC1` (configuration not stated): the Potency is 0.0049 µM (active).

`COc1cc(-c2nn(C3CCC(N4CCN(C(C)=O)CC4)CC3)c3ncnc(N)c23)ccc1NC(=O)c1cc2ccccc2n1C` (configuration not stated): the Potency was 30.6 µM (active).

For the molecule `NC(=O)Nc1cc(-c2cccc(F)c2)sc1C(=O)NC1CCCNC1` (configuration not stated), the Potency is 1.22 µM (active).

On to `CC(C)n1c(/C=C/[C@@H](O)C[C@@H](O)CC(=O)O)c(-c2ccc(F)cc2)c2ccccc21`, for which the Potency was 5.44 µM (active).

For `COc1cc(N2CCC(N3CCN(C)CC3)CC2)ccc1Nc1ncc(Cl)c(Nc2ccccc2S(=O)(=O)C(C)C)n1`, the Potency is 0.769 µM (active).

Consider `CN(C)CCC(CSc1ccccc1)Nc1ccc(S(=O)(=O)NC(=O)c2ccc(N3CCN(Cc4ccccc4-c4ccc(Cl)cc4)CC3)cc2)cc1[N+](=O)[O-]` (configuration not stated), for which the Potency is 19.3 µM (active).

`Cc1nc(N)ncc1-c1nc(N2CCOCC2)c2sc(C(C)(C)O)cc2n1`: the Potency was 1.72 µM (active).

For the molecule `C[C@@H](Oc1cc(-c2cnn(C3CCNCC3)c2)cnc1N)c1c(Cl)ccc(F)c1Cl`, the Potency was 4.32 µM (active).

On to `c1nc2nc(Nc3ccc(N4CCOCC4)cc3)nc(NC3CCCCC3)c2[nH]1`, for which the Potency is 1.88 µM (active).
